miR-21 act = qHTS Assay for Modulators of miRNAs and/orActivators of miR-21; HeLa miR-21 FLuc reporter, luciferase, 48 h; Potency, µM (highest dose often 38.3 µM), for the others: at the top dose activity change, positive = activation, hits mostly activators; 340,000 tested, under 10 active;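 also: % of control where 0% means no effect; miR-21 action dims this reporter so a rising signal means less miR-21 action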
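Compounds were titrated across several concentrations (up to approximately 40 uM) and incubated 48 hours with HeLa miR-21-FLuc reporter cells (miR-21 target sequence downstream of FLuc, endogenous miR-21). Readout was firefly luciferase luminescence after lytic detection reagent.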
Nrf2 inh = Nrf2 qHTS screen for inhibitors | A549 ARE-Fluc reporter, luciferase luminescence, 18-24 h | 360,000 compounds, 2.1% hits | Potency, µM (series often up to 46 µM), for inactives: top-dose activity change, negative = inhibition, usual class: inhibitors | AID 504444, 2011; also: potency is read from the fitted curve at half-maximal effect; % is scaled to controls: 0 for no effect and ±100 for the full control effect; nearly all actives have a fitted effect of over 60% in size
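Reporter: ARE-Fluc in A549. Exposure: 18-24 h, 37 °C, 5% CO2, 5% FBS OPTI-MEM. Readouts: fluorescent cytotoxicity (CellTiter-Fluor), then luminescent Nrf2 signal after BugLite.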
B2AR arrestin = qHTS assay of beta-arrestin-biased ligands of beta2-adrenergic receptor; Beta-2 adrenergic receptor (Homo sapiens), P07550; beta-arrestin recruitment to beta2AR, cell-based reporter; Potency, µM (highest dose often 46.1 µM), for the others: at the top dose activation, usual class: activators; 330,000 compounds, 0.02% hits;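 also: potency is read from the fitted curve at half-maximal effect; 0% = DMSO controls and full agonism = EC100 isoproterenol or metaproterenol; nearly all actives have a fitted effect of over 65% in size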
Nrf2 ARE act = qHTS of Nrf2 Activators; AREc32 ARE-luciferase reporter (MCF7-derived line), luminescence, 24 h; Potency, µM (doses to about 46.1 µM), for the others: at the highest dose activation, usual class: activators; 410,000 compounds, 0.31% hits; AID 624171, 2012; also: potency is read from the fitted curve at half-maximal effect; % of control where 0% means no effect; nearly all actives have a fitted effect of over 65% in size
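Nrf2 activation is followed as ARE-luciferase induction in the AREc32 line after one day of compound treatment; luminescence is read with Steady-Glo.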
A549 tox-1 = Nrf2 qHTS screen for inhibitors: counterscreen for cytotoxicity; A549 ARE-Fluc cells, CellTiter-Fluor viability, 18-24 h; Potency, µM (titrated, usually from 46 µM), for the others: top-dose activity change, negative = cytotoxicity, hits mostly inhibitors; 390,000 compounds, 0.16% hits; also: potency is read from the fitted curve at half-maximal effect; % is scaled to controls: 0 for no effect and ±100 for the full control effect
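A549 ARE-Fluc cells in 5% FBS OPTI-MEM, 5000 cells/well, rested 2 h then exposed to compounds in concentration-response for 18-24 h at 37 °C. Viability by CellTiter-Fluor fluorescence (Ex 405/Em 525) after 30 min; luciferase luminescence (BugLite, 15 min, RT) read afterwards.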
FLuc counter 3 = Nrf2 qHTS screen for inhibitors: Purified Fluc Biochemical Counterscreen for Hit Validation. shares compounds with Nrf2 inh. purified firefly luciferase, luminescence inhibition. Potency, µM (titrated, usually from 57.5 µM), for inactives: at the highest dose activity change, negative = inhibition, actives largely listed as inhibitors. 1,400 compounds, 4% hits; also: potency is read from the fitted curve at half-maximal effect; % is scaled to controls: 0 for no effect and ±100 for the full control effect; nearly all actives have a fitted effect of over 65% in size
Target sequence (P08659 whole entry, looked up): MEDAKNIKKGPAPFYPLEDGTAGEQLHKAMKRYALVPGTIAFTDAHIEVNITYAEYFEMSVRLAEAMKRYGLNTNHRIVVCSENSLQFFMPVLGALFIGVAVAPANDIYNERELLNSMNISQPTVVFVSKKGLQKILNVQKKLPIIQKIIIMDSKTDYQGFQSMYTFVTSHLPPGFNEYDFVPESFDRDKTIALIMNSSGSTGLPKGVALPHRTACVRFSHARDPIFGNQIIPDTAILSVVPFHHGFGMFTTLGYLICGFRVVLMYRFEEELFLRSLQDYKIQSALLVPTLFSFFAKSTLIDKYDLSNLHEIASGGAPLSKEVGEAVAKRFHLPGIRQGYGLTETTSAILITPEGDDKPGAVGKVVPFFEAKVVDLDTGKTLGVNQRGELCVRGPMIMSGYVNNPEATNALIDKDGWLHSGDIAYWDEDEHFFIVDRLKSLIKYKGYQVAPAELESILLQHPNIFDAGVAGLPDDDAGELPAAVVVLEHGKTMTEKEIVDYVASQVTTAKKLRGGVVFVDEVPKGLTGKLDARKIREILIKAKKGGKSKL
A549 tox-2 = Nrf2 qHTS screen for inhibitors: A549 ARE-Fluc Cytotoxicity Counterscreen for Hit Validation | shares compounds with Nrf2 inh | 1,400 compounds, 2% hits | Potency, µM (top dose mostly 46.1 µM), inactives show top-dose activity change, negative = cytotoxicity, hits mostly inhibitors | A549 ARE-Fluc cells, cytotoxicity counterscreen;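 also: potency is read from the fitted curve at half-maximal effect; cells exposed to compounds for 18 to 24 hours; % is scaled to controls: 0 for no effect and ±100 for the full control effect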
ARE-Fluc inh = Nrf2 qHTS screen for inhibitors: Nrf2 A549 ARE-Fluc Confirmation Assay for Hit Validation; shares compounds with Nrf2 inh; A549 ARE-firefly luciferase reporter, luminescence; Potency, µM (titrated, usually from 46.1 µM), for the others: at the highest dose activity change, negative = inhibition, most hits filed as inhibitors; 1,400 compounds, 74% hits; AID 720524, 2013; also: potency is read from the fitted curve at half-maximal effect; % is scaled to controls: 0 for no effect and ±100 for the full control effect; nearly all actives have a fitted effect of over 65% in size
* marks the source's active call; other numbers are inactive results; ? = inconclusive; nt = no result shown; [ ] = remark or other dose. An excerpt weighted towards active compounds, which were near 2.2% of everything screened. Calls follow the shape of the dose curve; as a rule, active = well fitted curve in the direction sought with a large enough effect; inconclusive = small, poorly fitted or top-dose-only effect, or another doubt; inactive = no such curve, though single readings can be large; an effect the other way counts as inactive or inconclusive.

SMILES | miR-21 act | Nrf2 inh | B2AR arrestin | Nrf2 ARE act | A549 tox-1 | FLuc counter 3 | A549 tox-2 | ARE-Fluc inh
CCc1cc(C(=O)NC2CCCc3c2cnn3-c2cccc(C)c2C)n(C)n1 (centres undefined) | 16% | 0.18µM* | -1% | 1% | ? | 1% | -3% | 0.082µM*
O=C(CN1C(=O)CC(c2ccc(F)cc2)=Nc2ccccc21)NCc1ccccc1Cl | 1% | -25% | nt | 1% | -12% | nt | nt | nt
CN(CCOc1ccccc1)C(=O)c1ccc(Cl)c(S(=O)(=O)N2CCCCC2)c1 | nt | ? | 0% | 0% | -3% | nt | nt | nt
CCOC(=O)OCC(=O)C1(O)CCC2C3CCC4=CC(=O)CCC4(C)C3C(O)CC21C (centres undefined) | nt | 0.21µM* | nt | 4% | -6% | 1% | 4% | nt
Cc1cc(OCc2nc(N)nc(N)c2-c2ccc(Cl)c(Cl)c2)ccc1[N+](=O)[O-] | nt | 8.2µM* | nt | 11% | 17% | -10% | -4% | 15µM*
O=C(Nc1cccc2nsnc12)c1ccc2c(c1)OCO2 | -42% | ? | -1% | 5% | -1% | nt | nt | nt
Cc1nnsc1C(=O)NC1CCCc2c1cnn2-c1ccc(C(C)(C)C)cc1 (centres undefined) | 23% | 2.1µM* | -1% | -1% | ? | ? | -13% | nt
CCC(C)NC(=O)Nc1ccc(Br)cc1 (centres undefined) | -25% | ? | 0% | 5% | 6% | nt | nt | nt
Cc1cc(C)c(C(=O)NC2CCCc3c2cnn3-c2cccc(C)c2C)o1 (centres undefined) | 11% | ? | 1% | 0% | -13% | nt | nt | nt
Cc1nc(C)c(C(=O)NNS(=O)(=O)c2ccc3ccccc3c2)s1 | 0% | 9.2µM* | -1% | -1% | -14% | 4% | 1% | ?
O=C1COc2ccc(C(=O)COC(=O)c3ccco3)cc2N1 | 0% | 9% | -1% | 0% | 1% | nt | nt | nt
Cn1c2c(c(=O)[nH]c1=O)C(c1cccc(O)c1)C1=C(N2)c2ccccc2C1=O (centres undefined) | 6% | 8.2µM* | -1% | 0%[9.22 µM] | -25% | -25% | ? | 4.6µM*
O=C(Nc1ccc(Cl)cc1)N1CCN(c2ccccc2)CC1 | -22% | -19% | 0% | 2% | -6% | nt | nt | nt
CNC(=O)CSc1nc2cc(S(=O)(=O)Nc3ccc(OC)cc3)ccc2o1 | nt | -15% | nt | -1% | -2% | nt | nt | nt
CN(C)c1ccc(CNC(=O)C2CCCN(S(=O)(=O)c3ccc4c(c3)CCCC(=O)N4)C2)cc1 (centres undefined) | 28% | 5.8µM* | nt | -1% | 0% | -10% | -1% | ?
Cc1cc[n+](C(C)C(=O)c2ccc(-c3ccccc3)cc2)cc1 (centres undefined) | ? | 8.2µM* | 0% | 5% | -24% | 3% | -16% | 9.2µM*
Cc1ccc(C)c(OCc2ccc(C(=O)Nc3ccc([N+](=O)[O-])cn3)o2)c1 | nt | 2.9µM* | 0% | 0% | -3% | 3% | -3% | 5.2µM*
O=C(CCCN1C(=O)/C(=C/c2ccccc2Cl)SC1=S)NNC(=O)c1ccc(Cl)cc1 | 25% | 8.2µM* | 0% | -1% | 0% | -5% | -22% | 7.3µM*
COCCCn1c(=O)c2sccc2n2c(CCCC(=O)Nc3cc(C)cc(C)c3)nnc12 | -1% | ? | nt | 0% | -11% | nt | nt | nt
CCOc1ccccc1Nc1nc(-c2cccc(Cl)c2)c2c(n1)-c1ccccc1OC2 | 25% | ? | nt | 0% | -9% | nt | nt | nt
CCCCN(CC)S(=O)(=O)c1ccc(C(=O)Nc2nnc(-c3cccs3)o2)cc1 | ? | 2.3µM* | 0% | 0% | -18% | 3% | ? | 7.3µM*
O=C(NCc1ccccc1)c1cc2sccc2n1Cc1ccc(Cl)cc1 | 2% | -6% | nt | -1% | -1% | nt | nt | nt
Cc1ccc2c(c1)c(/C=C/c1cc[n+](C)cc1)c(C)n2C | ? | 3.7µM* | 0% | -2% | ? | -8% | ? | 6.5µM*
CC(=O)N(C(C)=O)N1C(=O)C2C3c4ccccc4C(c4ccccc43)C2C1=O (centres undefined) | 8% | 9.2µM* | 0% | -1% | ? | -27% | ? | 15µM*
CCN(CC)CC(C)CNC(=O)c1cc(-c2ccc(Br)s2)nc2ccccc12 (centres undefined) | 9% | 3%[9.27 µM] | nt | 7% | -16% | nt | nt | nt
SMILES | miR-21 act | Nrf2 inh | B2AR arrestin | Nrf2 ARE act | A549 tox-1 | FLuc counter 3 | A549 tox-2 | ARE-Fluc inh
COc1ccc(NC(=O)Cn2c(=O)ccc3cc(S(=O)(=O)N4CCCC4)ccc32)cc1Cl | 17% | nt | nt | 1% | -1% | nt | nt | nt
COc1cc(-c2ccc3ncnc(NCC4CCCO4)c3c2)cc(OC)c1OC (centres undefined) | nt | ? | nt | nt | -1% | nt | nt | nt
Cc1c(Cl)cccc1NC(=S)NCCC(c1ccccc1)c1ccccc1 | 14% | ? | 0% | 0% | -22% | nt | nt | nt
COc1ccccc1S(=O)(=O)N1CCN(c2nc(-c3cccs3)nc3ccccc23)CC1 | nt | -10% | nt | nt | 0% | nt | nt | nt
COc1ccc(NC(=O)c2cc3c(s2)-c2c(C)cccc2OC3)cc1Cl | -1% | ? | nt | 5% | -13% | nt | nt | nt
O=C1/C(=C/c2cccs2)COc2ccccc21 | -37% | 34% | 0% | ? | 0% | nt | nt | nt
Cc1ccc(-n2c(-c3ccc(Cl)cc3)c[n+]3c2CCC3)cc1 | ? | 3.7µM* | 0% | 0% | -15% | 3% | -2% | -36%
Cc1nc(N2CCCCC2)sc1C(=O)c1cccc([N+](=O)[O-])c1 | -50% | 2.9µM* | -1% | 3% | -14% | -28% | 0% | -20%
O=C(Oc1cccnc1)c1ccc([N+](=O)[O-])cc1Cl | 0% | 1µM* | 0% | -1% | 5% | 4% | ? | nt
O=C(CCC(=O)N1CC2CCCN2c2ccccc21)NCc1ccccc1F (centres undefined) | -3% | ? | nt | 3% | 5% | nt | nt | nt

High-throughput results from PubChem.
